HCMV inh: inhibitors of human cytomegalovirus. 4.5% of 410,000 active. activity change, negative = inhibition, % at 57.5 µM. HFF cells, HCMV-luciferase reporter, 72 h; active compounds read low. AID 1259415; in the data active = activity change below about -60%; inconclusive = no clear call, values can overlap the other calls; inactive = above about -39%
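Two-dose cell screen: HFF monolayers treated with compounds and infected with luciferase-expressing HCMV at 1 PFU/cell, 72 h at 37C, then lysed for luciferase measurement.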
HCV inh: blocks hepatitis C virus; Huh7.5.1 HCVcc-Cre infection, luciferase reporter, 44 h; Potency, µM (doses to about 41.8 µM), actives largely listed as inhibitors; 3.4% of 340,000 active; active = well fitted inhibition curve with a large enough effect; inconclusive = small, poorly fitted or top-dose-only effect, or another doubt; inactive = no such curve, though single readings can be large or run the other way
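Whole-lifecycle infectious HCVcc-Cre system; cells 1,000/well, compound then virus (~0.5 moi) added 4 h after plating, 44 h culture. Luciferase read 15 sec following 15 min substrate incubation, room temp.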
FMDV antiviral: antivirals against foot and mouth disease virus | FMDV antiviral cell-based qHTS | Potency, µM (doses to about 57.9 µM), usual class: inhibitors | 1.2% of 410,000 active | AID 1159524; calls by dose curve; tested in HEK293T cells; note: read-out not given here; nearly all actives have a fitted effect of over 45% in size
Vaccinia Venus: inhibitors of vaccinia virus (Venus reporter) | Potency, µM (top dose mostly 36.5 µM), most hits filed as inhibitors | AID 720580 | Vaccinia virus Venus reporter expression, fluorescence | 0.46% of 330,000 active; calls by dose curve; tested in A549 cells; note: nearly all actives have a fitted effect of over 30% in size
VACV mCherry inh: inhibitors of vaccinia virus infection (mCherry reporter signal); Vaccinia virus mCherry reporter infection, fluorescence; Potency, µM (highest dose often 36.5 µM), actives largely listed as inhibitors; 0.63% of 310,000 active; AID 720579; calls by dose curve; tested in A549 cells; note: nearly all actives have a fitted effect of over 35% in size
Large screens that a line does not name were inactive. In the library only some 7.3% were active in any assay of this set; here they are far more common.

O=C(N/N=C/c1cccc2ccccc12)c1n[nH]c2c1CCCC2	none
O=C(Nc1nonc1-c1ccc(Cl)cc1)c1ccccc1F	HCMV inh -68 (no result: HCV inh)
CCn1c(C)[n+](Cc2ccccc2)c2ccc(Cl)cc21	HCMV inh -67
O=C(CN1C(=O)NC(Cc2c[nH]c3ccccc23)C1=O)Nc1cccc(S(=O)(=O)N2CCCC2)c1 (configuration not stated)	HCV inh inconclusive, FMDV antiviral inconclusive
CC1(C)CC(=O)C=C(c2ccc(F)nc2)C1	HCMV inh inconclusive
COc1ccc(C(=O)NC(C(=O)NCC2(N3CCCCC3)CCCCC2)C(C)C)cc1 (configuration not stated)	HCMV inh -76 (no result: Vaccinia Venus, VACV mCherry inh)
Cc1nn(C)c(Cl)c1NC(=O)OCc1ccc(Cl)cc1Cl	HCMV inh -96, HCV inh 10µM, FMDV antiviral inconclusive
COc1cccc2c1O/C(=N\O)C(C(=O)Nc1ccc(C)cc1)C2 (configuration not stated)	HCMV inh -60, HCV inh inconclusive (no result: Vaccinia Venus, VACV mCherry inh)
CC1CCN(S(=O)(=O)c2ccc(C(=O)Nc3nnc(C4=COCCO4)o3)cc2)CC1	HCMV inh -70, HCV inh inconclusive (no result: Vaccinia Venus, VACV mCherry inh)
O=C(NC(=S)Nc1ccc(Br)c(Cl)c1)C1CC1	HCV inh 10µM (no result: Vaccinia Venus, VACV mCherry inh)
CCOc1cc(C(=O)Nc2ccc(C(=O)NCCN(CC)CC)cc2)ccc1OCC(=O)N1CCOCC1	none
CN1CCN(CCOc2ccc(-c3ccccc3)cc2)CC1	HCV inh inconclusive (no result: Vaccinia Venus, VACV mCherry inh)
Cc1ccc(-c2nc(NC(=O)c3cc(C(C)(C)C)nn3C)sc2C)cc1Cl	HCMV inh -61, HCV inh inconclusive, FMDV antiviral inconclusive
CCC(=O)Nc1ccc2nc(SCCOc3ccc(C)cc3)sc2c1	HCMV inh inconclusive (no result: HCV inh)
COc1cccc(Nc2nccc3[nH]c(-c4cccc(F)c4)cc23)c1	none (no result: HCV inh, FMDV antiviral, Vaccinia Venus, VACV mCherry inh)
Cn1c(=O)c2cc3ccccc3nc2n(C)c1=O	none
Cc1ccc(CNC(=O)c2csc3c2CCCCC3)cc1	none (no result: Vaccinia Venus, VACV mCherry inh)
CC(C)N1CCc2c(sc(NC(=O)c3nc4ccccc4s3)c2C(N)=O)C1	HCV inh inconclusive
C[C@H](CO)N1C[C@H](C)[C@@H](CN(C)C(=O)Nc2ccc3c(c2)OCCO3)OCc2cn(nn2)CCCC1=O	none (no result: HCV inh, FMDV antiviral, Vaccinia Venus, VACV mCherry inh)
O=C(CCS(=O)(=O)c1ccccc1)N(CCCN1CCOCC1)c1nc2ccccc2s1	HCV inh inconclusive
CC1=NN(c2ccc(Cl)cc2)C(=O)/C1=C\c1cccn1-c1ccc(S(N)(=O)=O)cc1	FMDV antiviral 40µM
C[C@@H]1OC(C2CCCCC2)N(C)[C@H]2C[C@H]3c4[nH]c5ccccc5c4CCN3C[C@@H]12 (some centres not stated)	HCMV inh inconclusive (no result: HCV inh)
O=C1CCCC2=C1C(c1cccc(O)c1)C1=C(N2)c2ccccc2C1=O (configuration not stated)	none
O=C(CN1CCSC1=NCc1ccccc1)c1ccc(Cl)cc1	HCV inh 12.6µM
COCCn1c(C)cc(C(=O)CSc2nc3ccccc3c(=O)[nH]2)c1C	HCV inh 8.9µM (no result: Vaccinia Venus, VACV mCherry inh)
CC(C)C12CN3CC(C(C)C)(CN(C1)C3c1ccc([N+](=O)[O-])o1)C2=O (configuration not stated)	HCMV inh -72
CCc1ccccc1NC(=O)C(=O)NCCc1sc(-c2cccc(C)c2)nc1C	none (no result: HCV inh)
Cn1c(=O)c2nc(SCC(=O)Nc3cc(Cl)cc(Cl)c3)n(C)c2n(C)c1=O	none (no result: HCV inh)
COc1ccc(NC(=O)C2=C(C)Nc3nc(SCc4ccccc4)nn3C2c2cc(OC)ccc2OC)cc1 (configuration not stated)	HCMV inh -81.8 (no result: HCV inh)
COc1ccc(S(=O)(=O)N2CCOCC2)cc1NC(=O)CN1CCC(Cc2ccccc2)CC1	HCMV inh -66, HCV inh 10µM, Vaccinia Venus inconclusive, VACV mCherry inh inconclusive
Cc1c(Cl)cccc1-n1c(SCC(=O)NCc2ccccc2)nc2n[nH]c(C)c2c1=N	HCMV inh -61, Vaccinia Venus inconclusive, VACV mCherry inh inconclusive (no result: HCV inh)
Cc1cc(C)c2nc(Cl)c(CN(Cc3ccco3)C(=O)Nc3ccccc3C)cc2c1	HCMV inh -63, HCV inh inconclusive, Vaccinia Venus inconclusive (no result: FMDV antiviral)
Cc1nc2[nH]c(=S)[nH]c2c(=O)[nH]1	HCMV inh -64
CC(=O)Nc1ccc(SCC(=O)c2cc(C)n(-c3ccccc3F)c2C)cc1	HCMV inh -95, HCV inh inconclusive, FMDV antiviral inconclusive
CC(=O)NC(c1cccs1)c1cc([N+](=O)[O-])c2cccnc2c1O (configuration not stated)	HCMV inh inconclusive, HCV inh 12.6µM, FMDV antiviral inconclusive, Vaccinia Venus inconclusive, VACV mCherry inh inconclusive
Cc1ccccc1-c1nc(-n2ccnc2)c2ccccc2n1	none (no result: HCMV inh, HCV inh)
O=C(NCC1CC1)[C@@H]1[C@@H](CO)[C@@H]2Cn3c(cccc3=O)[C@@H]2N1Cc1cccc(F)c1	none (no result: HCV inh, FMDV antiviral, Vaccinia Venus, VACV mCherry inh)

Source: PubChem BioAssay
